The source of these data is PubChem BioAssay AID504832 (National Center for Advancing Translational Sciences (NCATS), 2011).

Where “and” joins values, the source holds several entries; their conditions need not be identical. Equal entries are not always repeated. Hit rate of the full screen: of about 310,000 compounds, about 18,000 (5.8%) were called active. Inconclusive results (about 22%) are left out. The call rests on the fitted dose curve; in most records, active means well fitted inhibition curve with a large enough effect; inconclusive means small, poorly fitted or top-dose-only effect, or another doubt; inactive means no such curve, though single readings can be large or run the other way. Only a selection was taken, and actives are over-represented in it overall. Some compounds were tested as several samples or in several runs, with calls that do not always agree.
On the % scale 0 is the no-effect control and ±100 the full control effect; potency means the concentration at half of the fitted maximal effect.

The nature of the assay: Primary qHTS for delayed death inhibitors of the malarial parasite plastid, 48 hour incubation. To be noted: P. falciparum luciferase growth in erythrocytes; series mostly up to 28.7 µM; activity change, negative = inhibition: at the top concentration. Put shortly:
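Cell-based growth assay: transgenic P. falciparum expressing firefly luciferase, cultured in red cells within RPMI 1640 containing 0.5% w/v Albumax, 24 mM bicarbonate and gentamycin. A drop in luciferase activity indicates inhibition.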
For orientation: qHTS replaces the single test concentration by a dilution series.
In the case of `CN(CC(=O)Nc1ccccc1Cl)C(=O)c1ccccc1SCC(=O)N1CCCC1`, the “activity change, negative = inhibition” value was 11.3% (inactive). Take `CC(=O)N(CC(O)CO)c1c(I)c(C(=O)NCC(O)CO)c(I)c(C(=O)NCC(O)CO)c1I` (stereo not drawn): the Potency result is “inactive and 15.1 µM (active)”. As to `CC1Cc2ccccc2N1C(=O)c1cc2sccc2n1Cc1ccccc1` (stereo not drawn), the Potency was 11.7 µM (active). In the case of `CC(NC(=O)CSc1nc2c(cc1C#N)CN(C)CC2)c1ccccc1` (stereo not drawn), the Potency was 10.4 µM (active).

For `CCC(C)Sc1nc2c(c(=O)[nH]c(=O)n2C)n1CC(O)COc1cccc2ccccc12` (stereo not drawn), the Potency was 10.4 µM (active).

As to `COc1ccc(-c2cc(=O)oc3cc(OC(C)C(=O)NCC4CCC(C(=O)O)CC4)ccc23)cc1` (stereo not drawn), the “activity change, negative = inhibition” value was -13.5% (inactive). Regarding `CC(C)c1ccc(Cc2nnc(NCCCO)[nH]c2=O)cc1`, the “activity change, negative = inhibition” value was -16.3% (inactive).

As to `Cc1cc(NC(=O)CSCc2ccccc2C)no1`, the “activity change, negative = inhibition” value is 14.7% (inactive). The same measure, in the same setting: the value for `COc1ccc(C(=O)Nc2sc(C)c(C)c2CN2CCOCC2)cc1` was 17.1% (inactive); that for `CN(C)/C=C/C(=O)c1ccccc1F` was -0.84% (inactive); that for `COc1ccc2c(c1)C(NS(=O)(=O)OCC(Cl)(Cl)Cl)CCC2` (stereo not drawn) was 2.43% (inactive). On to `CCCCN(CC)C(=O)c1ccc2c(c1)OCO2`, for which the “activity change, negative = inhibition” value was -5.43% (inactive). The same measure, in the same setting: the value for `O=C1CC[C@H](O)CCN1[C@H](CSc1ccc(Br)cc1)Cc1ccccc1` was -4.11% (inactive); that for `O=S(=O)(c1ccc(-c2ccno2)s1)N1CCCCC1` was 3.71% (inactive).

For `Cc1cc(C)cc(OCc2nnc(SCC(=O)OC3CCCCC3)o2)c1`, the “activity change, negative = inhibition” value was 12.6% (inactive). Still for that read-out and setting: the result for `COc1ccc(C)cc1NC(=O)Nc1ccccc1SC` reads 2.04% (inactive); that for `CCn1ccnc1CN(C)C(=O)c1cc(COc2ccc(-n3cncn3)cc2)on1`, -9.33% (inactive). Regarding `COc1ccc(CC(NC(C)=O)C(=O)NC2CCN(C(=O)c3ccc(Cl)cc3)CC2)cc1` (stereo not drawn), the “activity change, negative = inhibition” value was -15.7% (inactive). On to `N#CCSc1nn(-c2ccc(F)cc2)c(=S)s1`, for which the Potency was 5.86 µM (active). Take `COCCC(=O)N1CCC(Oc2ccc(C(=O)NCc3ccon3)cc2)CC1`: the “activity change, negative = inhibition” value is 6.27% (inactive). Still for that read-out and setting: the result for `Cc1ccc(N(CC(=O)NCC2CCCO2)C(=O)CNS(=O)(=O)c2ccc(Cl)cc2)cc1` (stereo not drawn) reads 6.36% (inactive). With `Cc1ccc(S(=O)(=O)N(CC(=O)NCCSC2CCCCC2)c2ccccc2F)cc1`, the Potency was 4.65 µM (active). Consider `O=C(Nc1ccc(F)cc1)C(=O)c1cn(CC(=O)N2CCOCC2)c2ccccc12`, for which the “activity change, negative = inhibition” value is 30.2% (inactive). Still for that read-out and setting: the result for `CSC(=S)N/N=C/c1c[nH]c2ccccc12` reads 17.1% (inactive). For `O=C(Cn1c(NCCO)nc2ccccc21)c1ccc(Cl)cc1Cl`, the Potency was 13.1 µM (active). With `O=C(Nc1cccc(C(=O)N2CCCC2)c1)c1ccccc1`, the “activity change, negative = inhibition” value is 13.1% (inactive). Same read-out and setting: the value for `COc1ccc(CCNC(=O)c2ccc3c(c2)NC(=O)C(N2CCOCC2)S3)cc1OC` (stereo not drawn) was -14.3% (inactive); that for `Cc1ccc(S(=O)(=O)CCC(=O)OCC(=O)N(C)C2CCS(=O)(=O)C2)cc1` (stereo not drawn) was -27.9% (inactive). For the compound `CC(CN1CCOCC1)OC(=O)c1ccc(C(C)(C)C)cc1` (stereo not drawn), the “activity change, negative = inhibition” value is -8.18% (inactive). The same measure, in the same setting: the result for `COc1ccccc1C(=O)NC(CCSC)C(=O)NNC(=O)c1ccccc1C` (stereo not drawn) reads 6.75% (inactive). `O=C1NC(c2cccc(Cl)c2)Nc2ccccc21` (stereo not drawn): the “activity change, negative = inhibition” value is 34.8% (inactive). Same read-out and setting: the value for `CC1(c2nnc(Cc3ccccc3)o2)CC(c2ccccc2F)=NO1` (stereo not drawn) was 5.51% (inactive); that for `COc1ccc(C(=O)ON=C2c3ccccc3-c3ccccc32)cc1OC` was 22.3% (inactive); that for `CCOc1ncccc1C(=O)OCC(=O)NC1CC1` was 18.9% (inactive). Consider `COc1ccc(C2C(C(=O)Nc3ccccc3OC)=C(C)Nc3nnnn32)c(OC)c1` (stereo not drawn), for which the “activity change, negative = inhibition” value is -15.3% (inactive). On to `C=CCC1(C#N)C(=S)NC(C)=C(C(=O)OCC)C1c1ccccc1` (stereo not drawn), for which the Potency is 1.47 µM (active).

Regarding `O=C(COC(=O)/C=C/c1cccs1)NC1CCCCC1`, the “activity change, negative = inhibition” value is 5.56% (inactive). Consider `CN1c2ccc(C=O)c3c(C=O)ccc(c23)N(C)C1(C)C`, for which the Potency was 11.7 µM (active). Turning to `Cc1cc(C)c(NC(=O)CN2CCCCCC2)c(C)c1`, the “activity change, negative = inhibition” value was 49.9% (inactive).

Consider `COc1ccc(CNc2ncnc3ccccc23)cc1`, for which the “activity change, negative = inhibition” value is -8.38% (inactive). For the compound `COc1ccc(-c2cc(C(=O)N3CCN(Cc4ccc5c(c4)OCO5)CC3)on2)cc1OC`, the “activity change, negative = inhibition” value is -17.8% (inactive). Consider `CN(C)c1ccc(N/C=C/C(=O)C(F)(F)F)cc1`, for which the Potency is 9.28 µM (active). Turning to `COc1cc(NS(=O)(=O)c2ccc3ccccc3c2)c2ncccc2c1`, the Potency was 4.15 µM (active). As for `C=CCN1CN(S(=O)(=O)c2ccc(OC)cc2)c2nc3ccccc3nc21`, the “activity change, negative = inhibition” value was -20.2% (inactive). Still for that read-out and setting: the result for `O=C(NCc1cccc(Cl)c1)C1CCN(c2nnc(N3CCCC3=O)s2)CC1` reads 17.1% (inactive). Same read-out and setting: the result for `O=C(/C=C/c1ccccc1)c1ccccc1O` reads 28.4% (inactive); that for `CC(=O)COc1ccc2c(-c3ccccc3)cc(=O)oc2c1`, 34.8% (inactive); that for `COc1ccc(N2CCN(C(=O)CN3C(=O)COc4ccccc43)CC2)cc1`, 2.97% (inactive). The same measure, in the same setting: the value for `CCCOC(=O)c1cc2ccccc2oc1=O` was -10.7% (inactive); that for `CCC(C)(C)NC(=O)C(c1cccn1C)N(Cc1ccc(C)cc1)C(=O)Cn1nnc2ccccc21` (stereo not drawn) was -9.89% (inactive).

Regarding `COCc1cc(C)n(CC(=O)NCC2CCCO2)c(=O)c1C#N` (stereo not drawn), the “activity change, negative = inhibition” value was 2.53% (inactive). The same measure, in the same setting: the value for `Cc1ccc(S(=O)(=O)N2CCN(c3ccccc3)CC2)cc1C` was 13.1% (inactive); that for `O=C(NNS(=O)(=O)c1ccc(F)cc1)c1ccc([N+](=O)[O-])cc1Cl` was 1.58% (inactive).
